Where “and” joins values, the source holds several entries; their conditions need not be identical. Equal values may be shown once. This is part of a sample that, as a whole, favours compounds with a hit. Of some 83,000 tested, about 20% had one in any assay.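 Single-concentration screen, 48 h exposure, 96-well plates. Endpoint: percent growth. Below 10 = active.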 Calls of active or inactive are those of the source.
Experiments:
Assay in all cases: NCI-60 one-dose screen, 48 h (100 = growth as untreated, 0 = no growth, -100 = all killed)
Conditions in all cases: 10 µM unless noted
DU-145 prostate = tested on: DU-145 prostate
K-562 leukemia = tested on: K-562 leukemia
MALME-3M melanoma = tested on: MALME-3M melanoma
MDA-MB-231 breast = tested on: MDA-MB-231 breast
RXF 393 renal = tested on: RXF 393 renal
SF-268 CNS = tested on: SF-268 CNS
SF-295 CNS = tested on: SF-295 CNS
SF-539 CNS = tested on: SF-539 CNS
UACC-257 melanoma = tested on: UACC-257 melanoma
M14 melanoma = tested on: M14 melanoma
HCT-15 colon = tested on: HCT-15 colon
HT29 colon = tested on: HT29 colon
SNB-75 CNS = tested on: SNB-75 CNS
SNB-19 CNS = tested on: SNB-19 CNS
SK-MEL-5 melanoma = tested on: SK-MEL-5 melanoma
UACC-62 melanoma = tested on: UACC-62 melanoma
LOX IMVI melanoma = tested on: LOX IMVI melanoma
PC-3 prostate = tested on: PC-3 prostate
SK-MEL-28 melanoma = tested on: SK-MEL-28 melanoma
U251 CNS = tested on: U251 CNS

Measured: growth

COC(=O)c1nc(=S)[nH]c(C(=O)OC)c1C(=O)c1ccc2ccccc2c1
inactive: DU-145 prostate 110% | K-562 leukemia 102% | MALME-3M melanoma 94.5% | MDA-MB-231 breast 90.4% | RXF 393 renal 99.6% | SF-268 CNS 102% | SF-295 CNS 98.6% | SF-539 CNS 92.5% | UACC-257 melanoma 112% | M14 melanoma 112% | HCT-15 colon 99.2% | HT29 colon 112% | SNB-75 CNS 84.5% | SNB-19 CNS 94.7% | SK-MEL-5 melanoma 98.9% | UACC-62 melanoma 89.4% | LOX IMVI melanoma 94.7%

CC1SC(=S)N(c2ccc(Cl)cc2)C1=O (stereo not drawn)
inactive: DU-145 prostate 104% and 96.3% | K-562 leukemia 84.1% and 78.8% | MALME-3M melanoma 104% and 108% | MDA-MB-231 breast 99.6% and 86.4% | RXF 393 renal 116% | SF-268 CNS 109% and 84.1% | SF-295 CNS 96% and 98.8% | SF-539 CNS 98.5% and 70.7% | UACC-257 melanoma 97.9% | M14 melanoma 111% and 105% | HCT-15 colon 96.5% and 84.1% | HT29 colon 105% and 98.8% | SNB-75 CNS 88.8% and 83% | SNB-19 CNS 99.9% and 104% | PC-3 prostate 97.7% and 74.3% | SK-MEL-5 melanoma 94.6% and 93.6% | UACC-62 melanoma 82.5% and 70.1%

CN(C)c1ccc(N=Nc2cccc3ccccc23)cc1
inactive: DU-145 prostate 107% | K-562 leukemia 117% | MALME-3M melanoma 101% | MDA-MB-231 breast 80.1% | RXF 393 renal 98.9% | SF-268 CNS 95.1% | SF-295 CNS 91.5% | SF-539 CNS 97.1% | UACC-257 melanoma 96.3% | M14 melanoma 80.5% | HCT-15 colon 93.1% | HT29 colon 93.5% | SNB-75 CNS 76.4% | SNB-19 CNS 100% | PC-3 prostate 75.9% | SK-MEL-5 melanoma 93.9% | UACC-62 melanoma 84.2%

CCOC(=O)/C(=C\c1ccc(-c2ccccc2)cc1)C(C)=O
inactive: DU-145 prostate 99.3% | K-562 leukemia 101% | MALME-3M melanoma 87.1% | MDA-MB-231 breast 112% | RXF 393 renal 95.6% | SF-268 CNS 91% | SF-295 CNS 102% | SF-539 CNS 98% | UACC-257 melanoma 120% | M14 melanoma 94.7% | HCT-15 colon 94.5% | HT29 colon 104% | SNB-75 CNS 88% | SNB-19 CNS 99.9% | PC-3 prostate 107% | SK-MEL-5 melanoma 98.7% | UACC-62 melanoma 94.6%

COc1ccc2nc3cc(Cl)ccc3c(NCCNc3c4ccc(Cl)cc4nc4ccc(OC)cc34)c2c1
active: DU-145 prostate -95.4% | K-562 leukemia -52.7% | MALME-3M melanoma -77.4% | MDA-MB-231 breast -78.9% | RXF 393 renal -93% | SF-268 CNS -82.6% | SF-295 CNS -93.2% | SF-539 CNS -85.5% | UACC-257 melanoma -89.6% | M14 melanoma -74.2% | HCT-15 colon -65.9% | HT29 colon -65.7% | SNB-75 CNS -86.8% | SNB-19 CNS -87.7% | PC-3 prostate -63% | SK-MEL-5 melanoma -96.5% | UACC-62 melanoma -88.4% | SK-MEL-28 melanoma -86.4%

O=C(/C=C\c1cc(Br)ccc1O)/C=C/c1cc(Br)ccc1O
active: DU-145 prostate 2.79% | K-562 leukemia 5.64% | MALME-3M melanoma -5.41% | MDA-MB-231 breast 0.442% | RXF 393 renal -49.4% | SF-268 CNS -17.9% | SF-295 CNS -1.61% | SF-539 CNS -49.1% | UACC-257 melanoma -16.7% | M14 melanoma -51.7% | HCT-15 colon 0% | HT29 colon -54.2% | SNB-75 CNS -8.46% | SNB-19 CNS -52.7% | PC-3 prostate -16% | SK-MEL-5 melanoma -87.5% | UACC-62 melanoma -67.5% | LOX IMVI melanoma -95.6% | SK-MEL-28 melanoma -66.9%

CCC(=O)Sc1ccccc1C(=O)Nc1ccc(Cl)cc1
inactive: DU-145 prostate 74.3% | K-562 leukemia 19.4% | MDA-MB-231 breast 67.2% | RXF 393 renal 88.2% | SF-268 CNS 56.4% | SF-295 CNS 35.5% | SF-539 CNS 49.7% | UACC-257 melanoma 94.7% | M14 melanoma 42.4% | HCT-15 colon 46% | HT29 colon 17% | SNB-75 CNS 76.7% | SNB-19 CNS 76.1% | PC-3 prostate 66.9% | SK-MEL-5 melanoma 25.2% | UACC-62 melanoma 54.1% | SK-MEL-28 melanoma 49.8%
active: MALME-3M melanoma 6.61%

CC1=CC(O)C2CC1C2(C)C (stereo not drawn)
inactive: DU-145 prostate 108% and 122% | K-562 leukemia 96.6% and 93.4% | MALME-3M melanoma 97.6% and 107% | MDA-MB-231 breast 99.1% and 110% | RXF 393 renal 115% and 104% | SF-268 CNS 104% and 113% | SF-295 CNS 103% | SF-539 CNS 99.8% and 110% | UACC-257 melanoma 95.9% and 110% | M14 melanoma 97.3% and 109% | HCT-15 colon 104% and 112% | HT29 colon 88.2% and 98.1% | SNB-75 CNS 84.6% and 95.3% | SNB-19 CNS 103% and 116% | PC-3 prostate 94.9% and 86.4% | SK-MEL-5 melanoma 103% and 104% | UACC-62 melanoma 101% and 105% | LOX IMVI melanoma 98% and 105% | SK-MEL-28 melanoma 107% and 115%

CCOC(=O)/C=C/c1ccc([N+](=O)[O-])o1
active: K-562 leukemia 9.66% | MALME-3M melanoma -6.92%
inactive: DU-145 prostate 69.2% | MDA-MB-231 breast 67.8% | RXF 393 renal 18.4% | SF-268 CNS 76.2% | SF-295 CNS 99.2% | SF-539 CNS 68.3% | UACC-257 melanoma 54.2% | M14 melanoma 70.1% | HT29 colon 36.7% | SNB-75 CNS 98.7% | SNB-19 CNS 97.2% | U251 CNS 82.6% | PC-3 prostate 93.4% | SK-MEL-5 melanoma 69.1% | UACC-62 melanoma 32.6%

CC(=O)ON=C1C=CC(=C(C#N)c2ccccc2)C=C1
active: DU-145 prostate 1.67% | HCT-15 colon 8.51% | PC-3 prostate -1.95%
inactive: K-562 leukemia 28.1% | MALME-3M melanoma 83.3% | MDA-MB-231 breast 13.9% | RXF 393 renal 35.5% | SF-268 CNS 14.1% | SF-295 CNS 39.8% | SF-539 CNS 24.5% | UACC-257 melanoma 30.5% | M14 melanoma 22.2% | HT29 colon 82.2% | SNB-75 CNS 19.6% | SNB-19 CNS 82.5% | SK-MEL-5 melanoma 48.1% | UACC-62 melanoma 26.1%

O=C(Nc1ccccc1)Oc1c(Cl)c(Cl)c(Cl)c(Cl)c1Cl
inactive: DU-145 prostate 110% and 101% | K-562 leukemia 101% and 93.9% | MALME-3M melanoma 89% and 104% | MDA-MB-231 breast 88.2% and 94.2% | RXF 393 renal 113% and 110% | SF-268 CNS 94.2% and 98.8% | SF-295 CNS 97.4% and 91.8% | SF-539 CNS 99.7% and 90.6% | UACC-257 melanoma 109% and 103% | M14 melanoma 101% and 95.3% | HCT-15 colon 102% and 99.8% | HT29 colon 104% and 96.6% | SNB-75 CNS 93.1% and 77.4% | SNB-19 CNS 93.5% and 100% | SK-MEL-5 melanoma 101% and 96.1% | UACC-62 melanoma 88.8% and 89.5% | SK-MEL-28 melanoma 119% and 101%

O=C(CC1(O)C(=O)Nc2c(Cl)ccc(Cl)c21)c1ccc(Cl)cc1Cl (stereo not drawn)
inactive: DU-145 prostate 103% | K-562 leukemia 93.6% | MALME-3M melanoma 100% | MDA-MB-231 breast 109% | RXF 393 renal 94.5% | SF-268 CNS 97.4% | SF-295 CNS 100% | SF-539 CNS 103% | UACC-257 melanoma 78.8% | M14 melanoma 89.2% | HCT-15 colon 101% | HT29 colon 90.3% | SNB-75 CNS 70.1% | SNB-19 CNS 107% | U251 CNS 96.4% | SK-MEL-5 melanoma 100% | UACC-62 melanoma 97.8% | SK-MEL-28 melanoma 109%

Cc1ccc(NS(=O)(=O)c2ccc(C)cc2)cc1
inactive: DU-145 prostate 101% and 104% | K-562 leukemia 85.7% and 101% | MALME-3M melanoma 105% and 101% | MDA-MB-231 breast 103% and 107% | RXF 393 renal 103% and 96.1% | SF-268 CNS 97.8% and 93.1% | SF-295 CNS 95.5% and 93.4% | SF-539 CNS 111% and 101% | UACC-257 melanoma 89.8% and 77.2% | M14 melanoma 98% and 99.2% | HCT-15 colon 101% and 104% | HT29 colon 101% and 90.4% | SNB-75 CNS 87.7% and 102% | SNB-19 CNS 106% and 102% | PC-3 prostate 97.7% and 94% | SK-MEL-5 melanoma 97.8% and 95.3% | UACC-62 melanoma 91% and 99.2% | LOX IMVI melanoma 99.2% and 96% | SK-MEL-28 melanoma 116% and 110%

CCCCCCC(C)c1ccccc1O (stereo not drawn) (tested in a mixture with another compound)
inactive: DU-145 prostate 116% | K-562 leukemia 106% | MALME-3M melanoma 106% | MDA-MB-231 breast 104% | RXF 393 renal 113% | SF-268 CNS 112% | SF-295 CNS 116% | SF-539 CNS 99.3% | UACC-257 melanoma 117% | M14 melanoma 111% | HCT-15 colon 105% | HT29 colon 113% | SNB-75 CNS 128% | SNB-19 CNS 106% | PC-3 prostate 94.8% | SK-MEL-5 melanoma 111% | UACC-62 melanoma 99.6% | SK-MEL-28 melanoma 111%

From PubChem BioAssay (NCI)
